Compound activity as filed in PubChem BioAssay.
NS1 inh = qHTS Assay for Inhibitors of Influenza NS1 Protein Function | Potency, µM (doses to about 46.1 µM), for inactives: at the top dose activity, positive = more growth | hit rate 0.4% among 270,000 | AID 2326, 2010; calls by dose curve; further: actives are rising curves; nearly all actives have a fitted effect of over 50% in size
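In this qHTS, NS1 from influenza A is expressed in budding yeast, where it slows growth. Cells are switched from glucose to 2% galactose medium (pH 6.0, -URA), treated with compound, and growth recovery is read at OD600.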
HCV inhibitor = qHTS Assay for Inhibitors of Hepatitis C Virus (HCV). Huh7.5.1 HCVcc-Cre infection, luciferase reporter, 44 h. Potency, µM (series often up to 41.8 µM), without a hit: at the highest dose activity change, negative = inhibition, usual class: inhibitors. hit rate 3.4% among 340,000; further: on the % scale 0 is the no-effect control and ±100 the full control effect
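Seed cells (1,000/well) for 4 h; treat with compound and infect with HCVcc-Cre, moi about 0.5. Incubate 44 h, then detect luciferase activity.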
Vaccinia mCherry = qHTS for Stage-Specific Inhibitors of Vaccinia Orthopoxvirus: mCherry Reporter Primary qHTS | Vaccinia virus mCherry reporter infection, fluorescence | hit rate 0.63% among 310,000 | Potency, µM (highest dose often 36.5 µM), without a hit: at the highest dose activity change, negative = inhibition, hits mostly inhibitors; calls by dose curve; tested in A549 cells; further: on the % scale 0 is the no-effect control and ±100 the full control effect; nearly all actives have a fitted effect of over 35% in size
Pf growth 96h = Primary qHTS for delayed death inhibitors of the malarial parasite plastid, 96 hour incubation. Potency, µM (doses to about 28.7 µM), for inactives: at the highest dose activity change, negative = inhibition, most hits filed as inhibitors. P. falciparum luciferase reporter growth, 96 h. hit rate 6.9% among 320,000; further: on the % scale 0 is the no-effect control and ±100 the full control effect
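Infected RBCs, 2% Hct / 0.05% parasitemia final; luciferase-reporter P. falciparum; cpd 96 h, 37 C, 5% CO2; luciferase detection reagent; luminescence.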
Pf growth 48h = Primary qHTS for delayed death inhibitors of the malarial parasite plastid, 48 hour incubation; hit rate 5.9% among 310,000; Potency, µM (titrated, usually from 28.7 µM), without a hit: at the highest dose activity change, negative = inhibition, most hits filed as inhibitors; P. falciparum luciferase growth in erythrocytes, 48 h; AID 504832, 2011; further: on the % scale 0 is the no-effect control and ±100 the full control effect
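Luciferase-expressing P. falciparum in infected erythrocytes (2% hematocrit, 0.1% parasitemia final) in RPMI 1640/0.5% Albumax were exposed to compound for 48 hours at 37 C, 5% CO2; growth read as luminescence.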
Vaccinia Venus = qHTS for Stage-Specific Inhibitors of Vaccinia Orthopoxvirus: Venus Reporter Primary qHTS; AID 720580, 2013; Potency, µM (series often up to 36.5 µM), for the others: at the top dose activity change, negative = inhibition, hits mostly inhibitors; hit rate 0.46% among 330,000; Vaccinia virus Venus reporter expression, fluorescence; calls by dose curve; tested in A549 cells; further: on the % scale 0 is the no-effect control and ±100 the full control effect; nearly all actives have a fitted effect of over 30% in size
The depositor's hits bear a star; i = inactive; u = inconclusive; x = not tested or not shown; ! = a repeat was not active; [ ] = another dose, or the depositor's remark. Rows were chosen to be rich in hits. Some 11% of all compounds tested hit in one or more screens of this group. Unless noted, the call rests on the fitted dose curve; in most records, active means well fitted inhibition curve with a large enough effect; inconclusive means small, poorly fitted or top-dose-only effect, or another doubt; inactive means no such curve, though single readings can be large or run the other way. Potency means the concentration at half of the fitted maximal effect.

SMILES	NS1 inh	HCV inhibitor	Vaccinia mCherry	Pf growth 96h	Pf growth 48h	Vaccinia Venus
COc1cccc(NC(=O)CC(=O)Nc2ccc3nc4n(c(=O)c3c2)CCCCC4)c1	x	x	-9%	x	x	-9%
O=C(c1ccccc1)N(CCCl)C(=O)N(CCCl)C(=O)c1ccccc1	x	x	-6%	x	x	-13%
O=C(Nc1ccc2cn[nH]c2c1)c1c(Cl)cccc1Cl	-2%	-18%	-23%	-26%	3%	-21%
CCOc1ccc(OCC(=O)Nc2ccc(S(=O)(=O)Nc3cc(C)on3)cc2)cc1	x	x	6%	x	x	6%
O=C(Nc1ccon1)c1ccc(S(=O)(=O)N2CCCCCC2)cc1	u	9%	x	u	9.3µM*	-10%
CCOc1ccccc1CN1CCN(Cc2ccc(C)o2)CC1CCO (stereo unspecified)	-1%	-4%	x	14%	-10%	x
CCCC(=O)N1CCC1(C)C(=O)NS(=O)(=O)c1cccs1 (stereo unspecified)	x	x	i	x	x	-4%
O=C(c1ccc2c(c1)OCO2)N(CC1CCCO1)C1(C(=O)NC2CCCC2)CCCCC1 (stereo unspecified)	0%	-4%	-21%	u	12µM*	-8%
CC(C)CN(CCCNC(=O)CN1C(=O)COc2ccc(S(=O)(=O)N3CCCC3)cc21)CC(C)C	x	3%	x	u	12µM*	x
CCCCC(CC)C(=O)Nc1cc(C(=O)NCc2ccc(C)cc2)ccc1N1CCC2(CC1)CC(c1cccc(Br)c1)=NO2 (stereo unspecified)	x	16%	i	2.1µM*	2.3µM*	-17%
CCCCNC(=O)C(C)N(CCN(C)C)C(=O)CCCN1C(=O)NC(c2ccc([N+](=O)[O-])cc2)C(C(=O)OCc2ccccc2)=C1C (stereo unspecified)	x	22µM*	u	x	x	u
COc1ccc(/C(O)=C2/C(=O)C(=O)N(CCN(C)C)C2c2ccccc2)cc1Cl (stereo unspecified)	-10%	21%	x	x	8%	-21%
O=C(NCC1CCCO1)/C(=C\c1cccc([N+](=O)[O-])c1)NC(=O)c1ccccc1 (stereo unspecified)	x	5%	-10%	22%	31%	-5%
CCOC(=O)c1ccc(NC(=O)c2ccc(C)c(S(=O)(=O)N3CCOCC3)c2)cc1	-10%	5µM*	u	76%	x	u
CCOc1ccccc1CNC(=O)C1CCN(c2nnc(C)c3c(C)n(-c4ccc(C)cc4)nc23)CC1	-3%	11µM*	11µM*	u	u	11µM*
Cc1cccc(NS(=O)(=O)c2ccc(C)c(C(=O)NCC(c3ccco3)N3CCCCC3)c2)c1 (stereo unspecified)	x	u	-25%	u	13µM*	-16%
Cc1nn(C)cc1C(=O)/C=C/c1ccc([N+](=O)[O-])cc1	3%	22µM*	-29%	4.7µM*	13µM*	-22%
COc1ccc(N2CCN(C(=O)Cc3coc4ccc(C)cc34)CC2)cc1	x	x	-22%	x	x	-21%
CCCC(c1nnnn1CC1CCCO1)N1CCN(c2cc(Cl)ccc2C)CC1 (stereo unspecified)	-57%	-20%	-29%	-1%	13µM*	u
O=C(Nc1nc(-c2nc3ccccc3s2)cs1)c1ccc(S(=O)(=O)N2CCOCC2)cc1	-11%	11µM*	u	16%	16%	u
CC1=CC2=NC(=O)/C(=C\c3ccc(OC(=O)c4ccco4)cc3)C(=N)N2O1	x	13%	i	0%	7%	9%
CCOc1cc(/C=C2/C(=O)ON=C2C)ccc1O	4%	7%	x	0.093µM*	12%[0.00184 µM]	x
CC(C)Oc1cc(O)c2c(=O)c(-c3ccc(O)cc3)coc2c1	-25%	-29%	u	2.9µM*	86%	-24%
O=C(Nc1cnn(C23CC4CC(CC(C4)C2)C3)c1)c1cc(-c2ccccc2)on1	-3%	-29%	i	x	10µM*	-2%
Cc1cccc(NC(=O)COC(=O)c2ccc([N+](=O)[O-])o2)c1C	x	17%	4%	-1%	-12%	-5%
SMILES	NS1 inh	HCV inhibitor	Vaccinia mCherry	Pf growth 96h	Pf growth 48h	Vaccinia Venus
C[C@@]12C(=O)N(c3ccc(C(F)(F)F)cc3)C(=O)N1[C@@H]1c3ccccc3OC[C@@H]1[C@H]2c1ccccc1	u	-11%	i	4.1µM*	u	-15%
COc1ccc(-c2cc(C(=O)Nc3cnn(Cc4ccccc4C)c3)no2)cc1OC	1%	5%	x	1%	7%	x
CCCNCC(O)COc1ccccc1C(=O)CCc1ccccc1 (stereo unspecified)	-13%	-17%[8.37 µM]	-20%	3.3µM*!	1.2µM*	-14%
CCC(=O)Nc1ccccc1N1CCN(c2ccc(F)cc2)CC1	9%	11%	-23%	2%	1%	-20%
COc1cc(C2C3=C(COC3=O)Oc3cc4c(cc32)OCO4)cc(OC)c1O (stereo unspecified)	x	-18%	32µM*	x	x	u
CC(=O)N1CCN(c2ccc(NC(=O)c3ccc(N4CCCC4)c([N+](=O)[O-])c3)cc2Cl)CC1	2%	10µM*	u	u	12µM*	-14%
COc1ccc(S(=O)(=O)Nc2ccc3c(c2)n(C)c(=O)n3C)cc1OC	4%	3.2µM*	-4%	17%	25%	-7%
OC[C@H]1O[C@@H](n2cnc3cncnc32)[C@H](O)[C@@H]1O	0%	x	13µM*	x	x	u
Cc1ccc(Oc2nc(CN3CCOCC3)nc3sc4c(c23)CCC(C)C4)cc1 (stereo unspecified)	-15%	u	-23%	u	u	-18%
CN1C[C@@H]2C[C@H]1CN2c1cc2c(cc1F)c(=O)c(C(=O)O)cn2C1CC1	x	x	x	0.85µM*	5.4µM*	x
C=CCNc1nc(N)c([N+](=O)[O-])c(NCc2ccccc2)n1	-34%	-21%	-16%	u	-29%	-19%
CNc1nc(Cl)nc(NC(C)(C)C)n1	12%	u	x	36%	10%	-15%
CCOc1ccc(/C=N/NC(=O)c2[nH]ncc2Br)c(O)c1	-31%	22µM*	1.3µM*	-5%	u	u
CN(C)CCN1C(=O)c2oc3ccc(Cl)cc3c(=O)c2C1c1cccc(Br)c1 (stereo unspecified)	-8%	1%	-2%	426%	1.9µM*	-10%
O=C(CN1CCN(c2ccccn2)CC1)Nc1ccccc1C(=O)Nc1ccccc1	x	u	-7%	u	u	-9%
O=C(O)c1ccc(/C=C2\SC(=Nc3ccccc3)N(c3ccccc3)C2=O)cc1	x	11%	u	0.29µM*	-14%	u
CCCCCCn1c(=O)n2n(c1=O)[C@@H]1CN(S(=O)(=O)c3ccc(C)cc3)C[C@]1(O)[C@@H](OC(=O)NC1CC1)C2	x	x	u	x	x	-24%
